Laboratory results as given in PubChem BioAssay (EPA / NIEHS).
Records with an inconclusive call do not appear. Active and inactive are the calls of the source. Rule for the calls, unless noted: active = hit-call score of the fitted dose curve at least 0.9, where 1 is the maximum; inconclusive = response in the unintended direction; inactive = score below 0.9.

Columns and labels:
[1] = ATG_TAL_CIS: Attagene CIS-FACTORIAL HepG2 Assay for human TAL Basal Promoter (AID 2282966; active = hit-call score of the fitted dose curve at least 0.9, where 1 is the maximum; inactive = score below 0.9;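 note: background control endpoint measuring basal TAL promoter reporter mRNA not a specific factor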); conditions: HepG2 Attagene cis-factorial TAL promoter reporter; actives raise or lower the signal
How it was run: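 In this cell-based multiplex, HepG2 liver cells bearing cis-promoter reporter constructs are dosed for 24 hours. Total RNA is reverse-transcribed and amplified, labelled fragments are sized by capillary electrophoresis, and signal changes are fitted bidirectionally versus DMSO.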

[2] = ATG_TGFb_CIS: Attagene CIS-FACTORIAL HepG2 Assay for human Transforming Growth Factor (TGF) (AID 2282967; active = hit-call score of the fitted dose curve at least 0.9, where 1 is the maximum; inactive = score below 0.9); conditions: HepG2 Attagene CIS TGFb reporter, mRNA transcription; actives raise or lower the signal
How it was run: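 Endogenous TGFB1-linked transcription factor activity read as reporter mRNA via RT-PCR and capillary electrophoresis, 24 h after dosing transiently transfected HepG2 cells. Gain or loss of signal fitted relative to DMSO.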

[3] = ATG_VDRE_CIS: Attagene CIS-FACTORIAL HepG2 Assay for human Vitamin D Receptor Element (VDRE) (AID 2282968; active = hit-call score of the fitted dose curve at least 0.9, where 1 is the maximum; inactive = score below 0.9); conditions: HepG2 VDRE cis-reporter transcription, actives raise or lower the signal
How it was run: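 In transiently transfected HepG2 liver cells, gain or loss of reporter mRNA after 24 h exposure is scored relative to DMSO, using fluorescence detection by capillary electrophoresis of RT-PCR products.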

[4] = biological target: Nuclear receptor subfamily 1 group I member 3 (Homo sapiens) (UniProt Q14994); assay: ATG_CAR_TRANS: Attagene TRANS-FACTORIAL HepG2 Assay for human Constitutive Androstane Receptor (CAR) (AID 2282969); conditions: HepG2 Attagene TRANS-FACTORIAL CAR reporter;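 note: activators raise reporter mRNA above DMSO so AC50 marks induction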
How it was run: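 Readout is reporter mRNA induction, quantified by fluorescent primer extension and capillary electrophoresis after RT-PCR. Cells were HepG2 transiently carrying chimeric NR-Gal4 constructs with GAL4-UAS reporters, treated for 24 h; activity scored upward from DMSO.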

[5] = biological target: X-box-binding protein 1 (Homo sapiens) (UniProt P17861); assay: ATG_Xbp1_CIS: Attagene CIS-FACTORIAL HepG2 Assay for human X-box Binding Protein 1 (XBP1) (AID 2282972; active = hit-call score of the fitted dose curve at least 0.9, where 1 is the maximum; inactive = score below 0.9); conditions: HepG2 XBP1 cis-element reporter, Attagene multiplex; actives raise or lower the signal
How it was run: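 HepG2, transient MRTU transfection (cis-promoter driven), 24 h compound exposure. Total RNA → oligo(dT) RT → PCR → 6-FAM labeling → HpaI cut → CE. Bidirectional fit vs DMSO.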

[6] = ATG_M_19_TRANS: Attagene TRANS-FACTORIAL HepG2 Assay for M19 Transcription Factor (Internal Marker) (AID 2282974); conditions: HepG2 Attagene TRANS-FACTORIAL M19 internal marker reporter
How it was run: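 Cells: human HepG2, transiently transfected with multiplexed reporter transcription units. Exposure: 24 h. Detection: RT-PCR of reporter mRNA with capillary electrophoresis. Analysis: gain-of-signal vs DMSO.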

[7] = biological target: Glucocorticoid receptor (Homo sapiens) (UniProt P04150); assay: ATG_GR_TRANS: Attagene TRANS-FACTORIAL HepG2 Assay for human Glucocorticoid Receptor (GR) (AID 2282978); conditions: HepG2 Attagene TRANS GR reporter, mRNA transcription;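 note: activators score as hits since higher reporter transcript over DMSO is fitted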
How it was run: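 In this trans-factorial format, exogenous NR-GAL4 chimeric proteins in transfected HepG2 cells regulate GAL4-UAS reporter transcription. After 24 h treatment, reporter mRNA induction relative to DMSO is read by RT-PCR and capillary electrophoresis.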

[8] = biological target: Oxysterols receptor LXR-beta (Homo sapiens) (UniProt P55055); assay: ATG_LXRb_TRANS: Attagene TRANS-FACTORIAL HepG2 Assay for human Liver X Receptor beta (LXRb) (AID 2282981); conditions: HepG2 Attagene TRANS GAL4-LXRb reporter, mRNA
How it was run: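 Cells: HepG2, transiently transfected with GAL4-UAS reporter units plus LXRb-Gal4 fusion. Treatment: 24 h. Detection: reporter mRNA by RT-PCR, 6-FAM labelling, HpaI digestion, capillary electrophoresis.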

[9] = ATG_M_06_TRANS: Attagene TRANS-FACTORIAL HepG2 Assay for M06 Transcription Factor (Internal Marker) (AID 2282983); conditions: HepG2 Attagene TRANS M06 internal marker reporter
How it was run: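 After a 24 h chemical treatment of transfected HepG2, RNA underwent DNase I treatment, reverse transcription and reporter-specific PCR; labelled, HpaI-digested products were sized by capillary electrophoresis. Signal increase relative to DMSO defined activity.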

[10] = biological target: Nuclear receptor subfamily 4 group A member 2 (Homo sapiens) (UniProt P43354); assay: ATG_NURR1_TRANS: Attagene TRANS-FACTORIAL HepG2 Assay for human Nuclear Receptor Related Protein 1 (NURR1) (AID 2282985); conditions: HepG2 Attagene TRANS reporter, mRNA readout
How it was run: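 Cells: HepG2, transiently transfected. Exposure: 24 h. Detection: fluorescence of labelled RT-PCR products separated by capillary electrophoresis; upward fit versus DMSO.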

[11] = biological target: Transcriptional activator Myb (Homo sapiens) (UniProt P10242); assay: ATG_Myb_CIS: Attagene CIS-FACTORIAL HepG2 Assay for human Myeloblastosis (Myb) Proto-Oncogene Transcription Factor (AID 2282986; active = hit-call score of the fitted dose curve at least 0.9, where 1 is the maximum; inactive = score below 0.9); conditions: HepG2 Attagene CIS-FACTORIAL Myb reporter transcription; actives raise or lower the signal
How it was run: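 Steps: transfect HepG2 with cis-regulated reporter units; dose with chemical for 24 h; isolate RNA, reverse-transcribe, PCR-amplify and FAM-label reporter sequences; digest with HpaI; resolve by capillary electrophoresis. Activity fitted in both directions relative to DMSO.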

[12] = biological target: Nuclear respiratory factor 1 (Homo sapiens) (UniProt Q16656); assay: ATG_NRF1_CIS: Attagene CIS-FACTORIAL HepG2 Assay for human Nuclear Respiratory Factor 1 (NRF1) Orphan Gene (AID 2282987; active = hit-call score of the fitted dose curve at least 0.9, where 1 is the maximum; inactive = score below 0.9); conditions: HepG2 NRF1 cis-element reporter, Attagene multiplex; actives raise or lower the signal
How it was run: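 Fluorescence intensity of labelled reporter cDNA fragments, resolved by capillary electrophoresis, served as readout for NRF1 cis-element activity. Transiently transfected HepG2 cells were dosed for 24 hours; activity in either direction was fitted against DMSO negative control.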

[13] = biological target: Hepatocyte nuclear factor 4-alpha (Homo sapiens) (UniProt P41235); assay: ATG_HNF4a_TRANS: Attagene TRANS-FACTORIAL HepG2 Assay for human Hepatocyte Nuclear Factor 4 alpha (HNF4a) (AID 2282982); conditions: HepG2 HNF4a transactivation reporter, mRNA readout
How it was run: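 Transfected HepG2 reporter cells are dosed for 24 h; reporter RNA is reverse-transcribed, amplified, fluorescently labelled and HpaI-digested before CE sizing. Positive-direction fit against DMSO.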

[14] = biological target: Estrogen-related receptor gamma (Homo sapiens) (UniProt P62508); assay: ATG_ERRg_TRANS: Attagene TRANS-FACTORIAL HepG2 Assay for human Estrogen-Related Receptor gamma (ERRg) (AID 2282977); conditions: HepG2 Attagene TRANS reporter, ERRg transactivation;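 note: hits increase reporter signal over DMSO so potencies reflect activators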
How it was run: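 Transient HepG2 transfectants, 24 h compound exposure, GAL4-UAS reporter mRNA by RT-PCR/6-FAM labelling/capillary electrophoresis; positive direction vs DMSO.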

[15] = biological target: Bile acid receptor (Homo sapiens) (UniProt Q96RI1); assay: ATG_FXR_TRANS: Attagene TRANS-FACTORIAL HepG2 Assay for Farnesoid X Receptor (FXR) (AID 2282979); conditions: HepG2 Attagene TRANS FXR-GAL4 reporter transcription;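 note: hits raise reporter mRNA above DMSO so AC50 marks FXR activation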
How it was run: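 Read-out: fluorescent reporter transcripts quantified by capillary electrophoresis after RT-PCR of total RNA. Source cells were HepG2 transiently carrying chimeric NR-GAL4 plus GAL4-UAS reporter units, dosed 24 h. Activity fitted upward relative to DMSO baseline.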

[16] = biological target: Oxysterols receptor LXR-alpha (Homo sapiens) (UniProt Q13133); assay: ATG_LXRa_TRANS: Attagene TRANS-FACTORIAL HepG2 Assay for human Liver X Receptor alpha (LXRa) (AID 2282980); conditions: HepG2 Attagene TRANS reporter, LXRa transactivation
How it was run: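 Read-out: reporter transcript levels by RT-PCR plus capillary electrophoresis, fluorescence intensity. Transiently transfected HepG2, exogenous NR-GAL4 chimera, GAL4-UAS reporters; 24 h compound exposure. Activity = increase over DMSO negative control.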

[17] = biological target: Steroid hormone receptor ERR1 (Homo sapiens) (UniProt P11474); assay: ATG_ERRa_TRANS: Attagene TRANS-FACTORIAL HepG2 Assay for human Estrogen-Related Receptor alpha (ERRa) (AID 2282971); conditions: HepG2 Attagene TRANS reporter, ERRa transactivation
How it was run: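 Transfected HepG2, 24 h dosing, ERRa-Gal4 chimera driving GAL4-UAS reporter. Readout: reporter mRNA via RT-PCR plus capillary electrophoresis (fluorescence). Positive direction vs DMSO control.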

[18] = biological target: Estrogen receptor (Homo sapiens) (UniProt P03372); assay: ATG_ERa_TRANS: Attagene TRANS-FACTORIAL HepG2 Assay for human Estrogen Receptor alpha (ERa) (AID 2282970); conditions: HepG2 Attagene TRANS ERa GAL4 reporter, mRNA
How it was run: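 After 24 h of compound treatment, RNA from HepG2 cells bearing transfected GAL4-UAS reporter constructs is converted to cDNA, amplified and fluorescently labelled. Capillary electrophoresis resolves the ERa-linked reporter; DMSO serves as negative control.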

[19] = ATG_GAL4_TRANS: Attagene TRANS-FACTORIAL HepG2 Assay for GAL4 (Internal Marker) (AID 2282976); conditions: HepG2 Attagene TRANS GAL4 internal marker reporter
How it was run: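 RT-PCR/capillary electrophoresis readout of reporter mRNA. HepG2, transient MRTU transfection (GAL4-UAS reporters), 24 h compound exposure. Background-control endpoint, positive direction vs DMSO baseline.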

Measured: AC50

Chain of Oxysterols receptor LXR-alpha (Homo sapiens) (Q13133 whole entry, looked up, the tested form may be a part): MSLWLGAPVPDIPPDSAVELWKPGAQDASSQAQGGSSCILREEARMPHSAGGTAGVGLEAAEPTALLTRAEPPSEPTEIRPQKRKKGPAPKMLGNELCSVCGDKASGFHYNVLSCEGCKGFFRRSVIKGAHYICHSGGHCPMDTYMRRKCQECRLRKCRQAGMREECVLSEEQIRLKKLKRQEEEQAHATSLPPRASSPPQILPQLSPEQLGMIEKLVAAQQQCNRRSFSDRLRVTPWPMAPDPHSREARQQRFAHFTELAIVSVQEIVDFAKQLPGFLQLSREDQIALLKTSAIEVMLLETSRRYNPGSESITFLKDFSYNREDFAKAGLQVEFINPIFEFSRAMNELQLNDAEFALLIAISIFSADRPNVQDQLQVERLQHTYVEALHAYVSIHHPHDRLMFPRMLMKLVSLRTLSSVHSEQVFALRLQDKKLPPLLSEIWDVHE
Chain of Bile acid receptor (Homo sapiens) (Q96RI1 whole entry, looked up, the tested form may be a part): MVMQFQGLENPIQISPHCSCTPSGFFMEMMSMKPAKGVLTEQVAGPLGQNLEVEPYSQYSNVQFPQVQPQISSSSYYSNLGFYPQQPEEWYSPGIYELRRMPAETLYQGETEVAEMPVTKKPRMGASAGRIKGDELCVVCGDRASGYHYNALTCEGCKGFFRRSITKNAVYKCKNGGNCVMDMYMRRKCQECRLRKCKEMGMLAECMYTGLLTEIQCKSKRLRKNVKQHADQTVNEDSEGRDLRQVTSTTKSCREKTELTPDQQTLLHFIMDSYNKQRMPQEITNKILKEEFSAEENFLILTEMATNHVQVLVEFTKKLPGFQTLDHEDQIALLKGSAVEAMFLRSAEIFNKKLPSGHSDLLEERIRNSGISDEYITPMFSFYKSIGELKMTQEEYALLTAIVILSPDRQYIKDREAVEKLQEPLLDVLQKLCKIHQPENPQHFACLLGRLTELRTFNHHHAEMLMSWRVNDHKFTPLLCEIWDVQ
Chain of Nuclear receptor subfamily 1 group I member 3 (Homo sapiens) (Q14994 whole entry, looked up, the tested form may be a part): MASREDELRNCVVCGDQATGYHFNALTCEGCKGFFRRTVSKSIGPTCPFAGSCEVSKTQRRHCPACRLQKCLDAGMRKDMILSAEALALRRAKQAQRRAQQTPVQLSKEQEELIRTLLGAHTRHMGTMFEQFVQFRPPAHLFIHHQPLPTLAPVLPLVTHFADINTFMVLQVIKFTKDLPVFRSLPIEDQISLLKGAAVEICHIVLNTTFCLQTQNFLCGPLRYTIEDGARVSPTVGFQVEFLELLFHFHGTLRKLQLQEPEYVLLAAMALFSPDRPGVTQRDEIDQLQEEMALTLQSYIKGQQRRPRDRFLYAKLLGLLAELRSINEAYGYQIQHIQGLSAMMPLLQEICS
Chain of Oxysterols receptor LXR-beta (Homo sapiens) (P55055 whole entry, looked up, the tested form may be a part): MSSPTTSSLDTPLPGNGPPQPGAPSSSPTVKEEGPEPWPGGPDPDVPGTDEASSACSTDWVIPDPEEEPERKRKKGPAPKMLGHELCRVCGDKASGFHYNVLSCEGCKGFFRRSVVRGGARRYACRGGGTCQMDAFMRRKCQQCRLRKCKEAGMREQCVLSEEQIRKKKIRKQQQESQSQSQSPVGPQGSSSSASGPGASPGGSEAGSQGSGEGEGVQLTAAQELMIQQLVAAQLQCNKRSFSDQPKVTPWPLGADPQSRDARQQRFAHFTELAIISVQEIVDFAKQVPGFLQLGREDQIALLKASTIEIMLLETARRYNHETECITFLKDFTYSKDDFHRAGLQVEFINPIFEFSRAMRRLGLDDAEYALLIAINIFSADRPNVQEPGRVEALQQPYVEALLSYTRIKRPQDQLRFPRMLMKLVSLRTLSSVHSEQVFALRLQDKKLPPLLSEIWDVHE
Chain of Transcriptional activator Myb (Homo sapiens) (P10242 whole entry, looked up): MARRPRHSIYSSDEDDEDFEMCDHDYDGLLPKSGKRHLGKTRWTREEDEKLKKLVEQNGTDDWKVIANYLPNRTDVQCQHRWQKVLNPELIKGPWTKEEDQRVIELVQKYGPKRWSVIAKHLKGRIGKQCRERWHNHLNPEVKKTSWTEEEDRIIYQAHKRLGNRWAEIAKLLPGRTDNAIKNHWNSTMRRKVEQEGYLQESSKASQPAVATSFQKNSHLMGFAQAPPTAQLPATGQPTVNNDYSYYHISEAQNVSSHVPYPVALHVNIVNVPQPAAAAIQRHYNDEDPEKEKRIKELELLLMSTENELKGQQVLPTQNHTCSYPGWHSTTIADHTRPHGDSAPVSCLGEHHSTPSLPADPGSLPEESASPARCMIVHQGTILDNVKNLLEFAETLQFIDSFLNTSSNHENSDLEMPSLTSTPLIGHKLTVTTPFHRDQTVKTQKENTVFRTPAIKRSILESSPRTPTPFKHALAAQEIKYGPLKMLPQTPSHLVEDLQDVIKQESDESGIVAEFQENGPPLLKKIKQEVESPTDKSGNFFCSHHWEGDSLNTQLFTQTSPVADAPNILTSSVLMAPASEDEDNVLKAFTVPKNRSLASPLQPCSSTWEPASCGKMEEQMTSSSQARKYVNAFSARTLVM
Chain of Steroid hormone receptor ERR1 (Homo sapiens) (P11474 whole entry, looked up, the tested form may be a part): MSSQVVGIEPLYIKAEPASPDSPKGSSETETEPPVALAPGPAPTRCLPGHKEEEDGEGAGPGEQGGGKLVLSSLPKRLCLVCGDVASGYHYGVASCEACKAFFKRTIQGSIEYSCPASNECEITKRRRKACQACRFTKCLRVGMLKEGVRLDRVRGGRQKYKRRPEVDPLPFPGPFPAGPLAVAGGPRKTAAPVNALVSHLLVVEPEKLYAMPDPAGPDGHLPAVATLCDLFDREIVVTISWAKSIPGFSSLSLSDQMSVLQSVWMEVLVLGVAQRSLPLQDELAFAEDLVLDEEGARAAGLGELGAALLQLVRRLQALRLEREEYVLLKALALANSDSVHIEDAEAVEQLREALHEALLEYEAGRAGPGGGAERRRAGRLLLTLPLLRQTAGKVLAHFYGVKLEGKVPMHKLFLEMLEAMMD
Chain of Estrogen receptor (Homo sapiens) (P03372 whole entry, looked up, the tested form may be a part): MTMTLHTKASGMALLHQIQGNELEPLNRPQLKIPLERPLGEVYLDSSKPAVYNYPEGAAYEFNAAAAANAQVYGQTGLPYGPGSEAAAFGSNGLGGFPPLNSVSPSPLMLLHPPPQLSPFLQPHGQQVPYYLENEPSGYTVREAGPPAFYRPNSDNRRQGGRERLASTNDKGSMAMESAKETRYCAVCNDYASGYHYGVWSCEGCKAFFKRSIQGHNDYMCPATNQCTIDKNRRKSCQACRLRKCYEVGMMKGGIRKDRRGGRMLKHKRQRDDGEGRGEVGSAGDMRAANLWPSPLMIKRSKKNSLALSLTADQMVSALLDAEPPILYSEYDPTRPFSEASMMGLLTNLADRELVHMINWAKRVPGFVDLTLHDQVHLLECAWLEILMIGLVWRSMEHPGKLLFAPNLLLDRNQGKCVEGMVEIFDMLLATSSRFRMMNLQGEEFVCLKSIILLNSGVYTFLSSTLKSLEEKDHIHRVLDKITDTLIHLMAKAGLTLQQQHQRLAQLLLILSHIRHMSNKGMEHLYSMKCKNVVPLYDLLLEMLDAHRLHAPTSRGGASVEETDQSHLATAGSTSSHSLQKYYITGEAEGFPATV
Chain of Nuclear respiratory factor 1 (Homo sapiens) (Q16656 whole entry, looked up, the tested form may be a part): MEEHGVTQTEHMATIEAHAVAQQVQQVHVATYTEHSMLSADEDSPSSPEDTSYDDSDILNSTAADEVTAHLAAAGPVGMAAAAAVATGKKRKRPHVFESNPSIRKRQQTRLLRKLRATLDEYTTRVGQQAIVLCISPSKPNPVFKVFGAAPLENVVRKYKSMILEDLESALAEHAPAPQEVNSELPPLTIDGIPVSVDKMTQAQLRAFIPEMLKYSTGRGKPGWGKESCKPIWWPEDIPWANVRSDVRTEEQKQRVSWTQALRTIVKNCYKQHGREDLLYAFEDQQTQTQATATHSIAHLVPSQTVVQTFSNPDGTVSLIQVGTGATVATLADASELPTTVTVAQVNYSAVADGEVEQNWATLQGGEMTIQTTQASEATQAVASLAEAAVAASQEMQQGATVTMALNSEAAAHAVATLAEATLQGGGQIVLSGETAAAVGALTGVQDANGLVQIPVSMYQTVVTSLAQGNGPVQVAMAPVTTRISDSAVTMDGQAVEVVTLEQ
Chain of Nuclear receptor subfamily 4 group A member 2 (Homo sapiens) (P43354 whole entry, looked up): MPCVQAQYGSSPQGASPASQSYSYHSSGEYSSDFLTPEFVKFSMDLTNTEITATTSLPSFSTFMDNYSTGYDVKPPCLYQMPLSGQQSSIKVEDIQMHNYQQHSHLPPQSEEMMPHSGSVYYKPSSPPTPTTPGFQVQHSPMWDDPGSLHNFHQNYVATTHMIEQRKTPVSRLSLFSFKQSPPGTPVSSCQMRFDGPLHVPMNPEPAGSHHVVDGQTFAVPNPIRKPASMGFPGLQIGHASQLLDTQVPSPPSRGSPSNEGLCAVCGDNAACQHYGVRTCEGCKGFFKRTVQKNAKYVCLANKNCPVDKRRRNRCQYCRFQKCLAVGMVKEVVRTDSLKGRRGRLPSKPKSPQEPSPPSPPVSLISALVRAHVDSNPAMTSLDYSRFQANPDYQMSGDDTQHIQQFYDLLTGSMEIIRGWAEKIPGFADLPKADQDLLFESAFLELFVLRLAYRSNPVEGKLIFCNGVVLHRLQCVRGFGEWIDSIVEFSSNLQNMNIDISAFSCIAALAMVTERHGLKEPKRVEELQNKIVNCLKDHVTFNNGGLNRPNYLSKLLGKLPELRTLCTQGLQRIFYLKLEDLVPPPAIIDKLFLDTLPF
Chain of Hepatocyte nuclear factor 4-alpha (Homo sapiens) (P41235 whole entry, looked up): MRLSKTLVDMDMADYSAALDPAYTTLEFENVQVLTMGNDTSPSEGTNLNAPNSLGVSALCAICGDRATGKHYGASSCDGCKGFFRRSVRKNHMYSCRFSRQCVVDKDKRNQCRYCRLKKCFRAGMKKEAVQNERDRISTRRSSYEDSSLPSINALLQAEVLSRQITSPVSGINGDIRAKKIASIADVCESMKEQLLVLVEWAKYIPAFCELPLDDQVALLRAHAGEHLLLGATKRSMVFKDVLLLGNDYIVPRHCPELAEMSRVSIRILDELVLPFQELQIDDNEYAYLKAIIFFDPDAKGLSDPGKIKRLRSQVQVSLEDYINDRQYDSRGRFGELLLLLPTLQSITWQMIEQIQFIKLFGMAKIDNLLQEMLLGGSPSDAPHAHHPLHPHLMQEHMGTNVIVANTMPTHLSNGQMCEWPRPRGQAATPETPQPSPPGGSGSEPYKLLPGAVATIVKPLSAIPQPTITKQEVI

NCCOCCOCCN
not listed: [13] | [14] | [15] | [16] | [17] | [18] | [19]
inactive: all other assays above

C=CCCCCCCCCCCCC
not listed: [9] | [14] | [15] | [16] | [17] | [18] | [19]
inactive: all other assays above

c1ccc2occc2c1
not listed: [6] | [7] | [13] | [17] | [18] | [19]
inactive: all other assays above

CCCC(=O)O
not listed: [7] | [8] | [9] | [15] | [16] | [18] | [19]
inactive: all other assays above

O=C1CCCCC1
not listed: [6] | [8] | [14] | [15] | [16]
inactive: all other assays above

S=c1[nH]c2ccccc2s1
not listed: [6] | [8] | [10] | [15] | [17] | [18]
inactive: all other assays above

O=C(O)CN(CC(=O)O)CC(=O)O
active: [11] 0.386 µM
not listed: [6] | [8] | [17] | [18] | [19]
inactive: all other assays above

CSc1ccc(Oc2ccc(S(N)(=O)=O)cc2CN(C)C)cc1C
active: [3] 29.8 µM
not listed: [7] | [9] | [13] | [14] | [17]
inactive: all other assays above

CC1=C(C)S(=O)(=O)CCS1(=O)=O
inactive: [1] | [2] | [3] | [4] | [18] | [5] | [9] | [11] | [12]

CC(COCC(C)OC(=O)c1ccccc1)OC(=O)c1ccccc1 (stereo unspecified)
not listed: [6] | [8] | [10] | [16] | [18] | [19]
inactive: all other assays above
